Broadly, the cell viability is a read-out of living cells in per cent, often relative to untreated cells.

This test relates to OCI-AML2. Briefly: cell viability relative to vehicle control; higher = less cytotoxic. The conditions noted are these: 10 µM; SRSF2 genotype: P95H/wt. In outline: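 Four leukaemia lines, as CRISPR-edited mutant clones and isogenic wild-type clones, were tested against Selleck bioactive, kinase and epigenetic probe libraries after removal of identity-inconsistent compounds. Cells were exposed to a single 10 µM dose for 48 h, and CellTiter-Glo luminescence was then read. Viability was calculated relative to the on-plate vehicle control.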
Turning to `CC(C)Cc1ccc(C(C)C(=O)O)cc1` (stereo not given) [Ibuprofen (Advil)], the cell viability was 87.7%.
For the molecule `COCCOc1cnc2ccn([C@H](C)c3nnc4c(F)cc(-c5cnn(C)c5)cn34)c(=O)c2c1`, the cell viability stood at 82%.
The value for `CC(=O)O[C@H]1C(=O)[C@@]2(C)[C@H]([C@H](OC(=O)c3ccccc3)[C@]3(O)C[C@H](OC(=O)[C@H](O)[C@@H](NC(=O)c4ccccc4)c4ccccc4)C(C)=C1C3(C)C)[C@]1(OC(C)=O)CO[C@@H]1C[C@@H]2O` [Paclitaxel (Taxol)] was 7.7%; that for `O=C[C@H](O)[C@H]1OC(=O)[C@@H](O)[C@H]1O` [D-Glucurone] was 88.8%; that for `CC(Oc1cc(-c2cnn(C3CCNCC3)c2)cnc1N)c1c(Cl)ccc(F)c1Cl` [(S)-crizotinib] was 88.8%.
As to `CCS(=O)(=O)N1CCC([C@@H](C)n2c(C)c(C(=O)NCc3c(OC)cc(C)[nH]c3=O)c3ccccc32)CC1`, the cell viability was determined as 107%.
Regarding `C#Cc1cccc(Nc2ncnc3cc4c(cc23)OCCOCCOCCO4)c1` [Icotinib], the cell viability was determined as 94.9%.
`COc1cc(Nc2c(C#N)cnc3cc(OCCCN4CCN(C)CC4)c(OC)cc23)c(Cl)cc1Cl` [Bosutinib (SKI-606)]: the cell viability was 1.53%.
With `COC(=O)N[C@H](C(=O)N1CC2(CC2)C[C@H]1c1nc(-c2ccc3c(c2)C(F)(F)c2cc(-c4ccc5[nH]c([C@@H]6[C@H]7CC[C@H](C7)N6C(=O)[C@@H](NC(=O)OC)C(C)C)nc5c4)ccc2-3)c[nH]1)C(C)C` [Ledipasvir (GS5885)], the cell viability stood at 87.9%.
As to `Clc1ccc(CSC(Cn2ccnc2)c2ccc(Cl)cc2Cl)cc1` (stereo not given) [Sulconazole Nitrate], the cell viability came out at 40%.

Source of the values: the supplement of paper PMC10981050.
